According to the supplement of paper PMC9262897, “Low-cost anti-mycobacterial drug discovery using engineered E. coli” (Nature Communications, 2022):
Structures can show the parent of a compound that is named as a salt. ± gives the standard deviation of the averaged measurements.

Test system: E. coli TESEC Mtb Alr
Test: growth (OD600 after 10 h); higher = more growth (less inhibition)
Settings: compound 0.1 mM
Description: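 TESEC Mtb Alr E. coli, or the Alr+ wild-type control, in 384-well plates with Prestwick library compounds at 0.1 mM and 1% DMSO, across arabinose induction levels of 1E3 to 1E7 nM. Growth is read as OD600 after 10 h at 37 °C in triplicate biological replicates.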

[1] = arabinose 1000 nM, raw OD600 reference: median of DMSO wells 0.294, cell-free background 0.041
[2] = arabinose 10000 nM, raw OD600 reference: median of DMSO wells 0.264, cell-free background 0.041
[3] = arabinose 100000 nM, raw OD600 reference: median of DMSO wells 0.201, cell-free background 0.041
[4] = arabinose 1000000 nM, raw OD600 reference: median of DMSO wells 0.193, cell-free background 0.041
[5] = arabinose 10000000 nM, raw OD600 reference: median of DMSO wells 0.146, cell-free background 0.041

Structure (SMILES)	growth [1]	growth [2]	growth [3]	growth [4]	growth [5]
CCN(CC)CCc1nc(-c2ccccc2)no1 [Oxalamine citrate salt]	0.273 ± 0.021	0.27 ± 0.0036	0.187 ± 0.0043	0.187 ± 0.0094	0.135 ± 0.0019
Cc1cnc(NC(=O)C2=C(O)c3ccccc3S(=O)(=O)N2C)s1 [Meloxicam]	0.186 ± 0.0048	0.238 ± 0.012	0.208 ± 0.039	0.117 ± 0.0022	0.149 ± 0.0054
Cc1ccnc2c1NC(=O)c1cccnc1N2C1CC1 [Nevirapine]	0.29 ± 0.0079	0.254 ± 0.0046	0.212 ± 0.0063	0.203 ± 0.0086	0.14 ± 0.0044
COc1ccc(OC)c(C(O)CNC(=O)CN)c1 (stereo not given) [Midodrine hydrochloride]	0.291 ± 0.0075	0.281 ± 0.0091	0.204 ± 0.02	0.186 ± 0.0048	0.141 ± 0.0067
C[C@]1(Cn2ccnn2)[C@H](C(=O)O)N2C(=O)C[C@H]2S1(=O)=O [Tazobactam]	0.0404 ± 0.0022	0.0384 ± 0.0001	0.045 ± 0.0019	0.18 ± 0.015	0.074 ± 0.0014
CCCCC(CC)CNC(=N)NC(=N)NCCCCCCNC(=N)NC(=N)NCC(CC)CCCC (stereo not given) [Alexidine dihydrochloride]	0.0821 ± 0.0028	0.0849 ± 0.0013	0.0842 ± 0.0022	0.0553 ± 0.0016	0.0814 ± 0.004
CC(=O)[C@H]1CC[C@H]2[C@@H]3C[C@H](C)C4=CC(=O)CC[C@]4(C)[C@H]3[C@@H](O)C[C@]12C [Medrysone]	0.162 ± 0.0096	0.2463 ± 0.002	0.1231 ± 0.00055	0.112 ± 0.003	0.138 ± 0.0029
CC(=O)N(CC(C)C(=O)O)c1c(I)cc(I)c(N)c1I (stereo not given) [Iocetamic acid]	0.274 ± 0.0081	0.289 ± 0.0072	0.2 ± 0.01	0.265 ± 0.003	0.144 ± 0.0039
